MmCpn inh: M. maripaludis TRiC chaperonin inhibition; 330,000 tested, 0.031% active; Potency, µM (series often up to 76.9 µM), for the others: at the top dose activity, negative = inhibition, most hits filed as inhibitors; purified Mm-Cpn ATPase, ADP Transcreener TR-FRET; AID 504842; also: % is scaled to controls: 0 for no effect and ±100 for the full control effect; nearly all actives have a fitted effect of over 80% in size
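Measured: ADP formation by purified Mm-CPN. Conditions: 25 nM protein, 10 uM ATP, Tris pH 7.4 with Mg2+, K+ and DTT, 37°C for 30 min. Detection: Transcreener HTRF after 30 min at room temperature.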
Abeta rescue: restores growth of yeast expressing A-beta42 peptide; 410,000 tested, 0.063% active; yeast expressing A-beta42, growth rescue, OD600, 48 h; response scale: 0% DMSO, 100% iron-clioquinol control; Potency, µM (top dose mostly 46.1 µM), hits mostly activators; AID 1347071; also: nearly all actives have a fitted effect of over 55% in size
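Growth rescue measured by 600 nm absorbance after 48 h yeast culture at 30 C with compound. Values normalized between DMSO and an equimolar ferric chloride plus clioquinol control.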
ClpP mod: qHTS Assay for Activators of ClpP. Potency, µM (highest dose often 57.5 µM), for the others: at the top dose activity change, negative = active. purified B. subtilis ClpP, FRET peptide cleavage, 20 min. AID 651965, 2013. ATP-dependent Clp protease proteolytic subunit (Bacillus subtilis (strain 168)), P80244. 340,000 tested, 1.9% active; active = well fitted falling curve with a large enough effect; inconclusive = small, poorly fitted or top-dose-only effect; inactive = no such curve, though single readings can be large or run the other way; also: the source files actives as falling curves though it sought activators and does not explain the sign; nearly all actives have a fitted effect of over 65% in size
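FRET quenching reversal measured ClpP activation: 10 microg/mL B. subtilis ClpP at pH 8 with the FRET-FV decapeptide, read at 430 nm after 320 nm excitation. The 20-min minus 0-min signal was scaled between DMSO/no-enzyme wells and ADEP (5.8 microM final).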
FUS yeast rescue: suppressors of FUS proteinopathy in yeast; S. cerevisiae FUS-expressing, growth rescue, OD600, 24 h; Potency, µM (doses to about 76.6 µM), hits mostly activators; 390,000 tested, 0.24% active;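 also: plate controls were DMSO vehicle for no effect and reference control for full effect; nearly all actives have a fitted effect of over 55% in size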
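Galactose (2%) drives FUS expression in yeast precultured in raffinose; seeding density OD 0.005. Test compounds incubated 24hr at 30C and 99% humidity before absorbance at 600 nm was measured.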
TDP43 rescue: rescues yeast growth from TDP-43 toxicity; TDP-43 expressing yeast growth rescue, BacTiter-Glo, 24 h; Potency, µM (highest dose often 46.1 µM), for inactives: at the highest dose growth rescue (activation), hits mostly activators; 410,000 tested, 1.8% active; AID 652104; also: % of control where 0% means no effect; nearly all actives have a fitted effect of over 50% in size
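Galactose-induced TDP-43 yeast, OD600=0.02, compound pinned; 24 hr, 30 deg C; BacTiter-Glo luminescence for growth. Inhibitors of TDP-43 toxicity read as activators.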
aSyn rescue: alpha-synuclein toxicity inhibition in yeast | Yeast expressing alpha-synuclein, growth rescue, BacTiter-Glo, 24 h | Potency, µM (doses to about 46.1 µM), inactives show at the highest dose growth rescue (activation), most hits filed as activators | 370,000 tested, 0.14% active | AID 652106; also: % of control where 0% means no effect; nearly all actives have a fitted effect of over 65% in size
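Rescue of yeast growth: cells expressing toxic alpha-synuclein, induced in galactose at OD600 0.02, incubated with compound 24 h at 30 C. ATP luminescence quantified growth; inhibitors of toxicity appear as activators.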
* = called active by the depositor; i = inactive; ? = inconclusive; / = no result given. In the library only some 3.6% were active in any assay of this set; here they are far more common. Unless noted, calls follow the shape of the dose curve; as a rule, active = well fitted curve in the direction sought with a large enough effect; inconclusive = small, poorly fitted or top-dose-only effect, or another doubt; inactive = no such curve, though single readings can be large; an effect the other way counts as inactive or inconclusive. Potency is read from the fitted curve at half-maximal effect.

SMILES	MmCpn inh	Abeta rescue	ClpP mod	FUS yeast rescue	TDP43 rescue	aSyn rescue
Cc1cccc(N2CCN(c3c4c(nc5nncn35)CCC4)CC2)c1C	/	i	-7%	i	?	/
O=C(c1cc(C2CC2)on1)N(C1CCCCC1)C1CCOCC1	/	/	/	i	/	/
O=C(Nc1nc(-c2cc3ccccc3o2)cs1)c1ccc(S(=O)(=O)N2CCCC2)cc1	?	i	160%	i	5%	-1%
Cn1cnnc1SCC(=O)Nc1sc2c(c1C(N)=O)CCC2	-1%	i	0%	7.1µM*	0%	2%
CCCCCCCNC1=CC(=O)CC(c2ccccc2)C1 (stereo not drawn)	0%	i	0%	i	20µM*	17%
Oc1ccccc1C1C=C(c2ccc3c(c2)OCO3)NC(c2cccc(Cl)c2)N1 (stereo not drawn)	/	/	-3%	/	/	4.5µM*
CCN(CC)C(=O)CSc1nc2ccc(NC(=O)CSc3nnc(N)s3)cc2s1	1%	i	-3%	10µM*	-5%	0%
COCCNc1nc(N)c([N+](=O)[O-])c(NCC2CCCO2)n1 (stereo not drawn)	2%	i	25µM*	i	1%	-3%
Fc1ccccc1N=C1NN=C(c2ccccc2)CS1	0%	i	10µM*	i	?	-19%
Cc1cc(Br)cn2c(Cc3cccc(Cl)c3)c(-c3cccc(Cl)c3)nc12	/	i	-9%	i	29%	2%
O=C(Nc1ccccn1)c1ccc(C(=O)c2ccccc2)cc1	-5%	i	/	i	26%	-1%
CCN1CCN(C(c2cccc(F)c2)c2c(O)cc(C)n(Cc3ccco3)c2=O)CC1 (stereo not drawn)	/	?	-3%	i	8%	/
CCSc1n[nH]c2nc3c(c(=O)n12)C1(CCCC1)Cc1ccccc1-3	2%	i	14µM*	i	3%	-1%
COc1ccccc1NC(=S)N(Cc1ccccc1)Cc1cccnc1	2%	i	/	i	17%	5%
O=C(CCNC(=O)c1ccc(Br)o1)NCc1ccc(Cl)cc1	1%	i	1%	i	-17%	-15%
CC(C)(C)NC(=O)C(c1cccc2ccccc12)n1c(=O)c(-c2ccccc2)nc2ccccc21 (stereo not drawn)	/	i	?	i	35µM*	-13%
COc1ccccc1CNC(=O)c1ccc2nc(N3CCOCC3)sc2c1	-1%	i	-8%	i	22µM*	0%
CCOC(=O)c1sc2nccc(N(C)C)c2c1N=CNOCc1c(F)cccc1Cl	-25%	i	?	i	18µM*	5%
Cc1ccc(S(=O)(=O)c2nnn3c2nc(N2CCCCC2)c2sccc23)cc1	/	i	-6%	i	-2%	/
COc1ccc(C(=O)NCCc2csc(-c3ccc(Cl)cc3)n2)cc1	/	i	-17%	i	?	/
COCCNC(=S)N/N=C/c1c2ccccc2cc2ccccc12	-5%	?	/	i	?	15%
CCOC(=O)c1c(C)[nH]c(C)c1S(=O)(=O)N1CCCC(C(=O)N2CCN(c3cccc(Cl)c3)CC2)C1 (stereo not drawn)	/	i	1%	i	4%	/
CC(C)C(=O)N1CCN(c2ccc([N+](=O)[O-])cc2Cl)CC1	0%	i	1%	/	?	-9%
CCOC(=O)c1cc(-c2ccc3c(c2)OCCO3)nc2c1c(C)nn2CCC#N	-1%	i	?	i	9%	8%
CCN(CC)CCCNC(=O)C1c2ccccc2C(=O)N(C)C1c1ccc(OC)cc1 (stereo not drawn)	2%	i	0%	i	22µM*	-4%
Cc1noc(C)c1S(=O)(=O)Nc1ccc2c(c1)C(=O)N([C@H](C)CO)C[C@H](C)[C@H](CN(C)S(=O)(=O)c1ccc(Cl)cc1)OCCCC[C@@H](C)O2	/	i	-4%	?	20%	2%
CCOc1cccc(C(=O)N/N=C/c2coc3ccccc3c2=O)c1	1%	i	42%	i	22µM*	1%

Source: PubChem BioAssay
